In all, about 400,000 compounds went through this assay and about 2,100 (0.53%) were called active. Inconclusive results (about 14%) are left out. The sample holds actives, similar compounds and a random draw of the others, so the mix is not that of the screen. The rule behind the calls is not given here.

Among the data in ChEMBL document CHEMBL1201862, “PubChem BioAssay data set” (2004) are Potency values, retold here.

This test deals with Ataxin-2 (Homo sapiens) (UniProt Q99700). Description: qHTS for Inhibitors of ATXN expression. In kind it is functional. (In general: In qHTS, concentration-response curves come from the screen itself.)
Ataxin-2 (Homo sapiens), sequence (Q99700 whole entry): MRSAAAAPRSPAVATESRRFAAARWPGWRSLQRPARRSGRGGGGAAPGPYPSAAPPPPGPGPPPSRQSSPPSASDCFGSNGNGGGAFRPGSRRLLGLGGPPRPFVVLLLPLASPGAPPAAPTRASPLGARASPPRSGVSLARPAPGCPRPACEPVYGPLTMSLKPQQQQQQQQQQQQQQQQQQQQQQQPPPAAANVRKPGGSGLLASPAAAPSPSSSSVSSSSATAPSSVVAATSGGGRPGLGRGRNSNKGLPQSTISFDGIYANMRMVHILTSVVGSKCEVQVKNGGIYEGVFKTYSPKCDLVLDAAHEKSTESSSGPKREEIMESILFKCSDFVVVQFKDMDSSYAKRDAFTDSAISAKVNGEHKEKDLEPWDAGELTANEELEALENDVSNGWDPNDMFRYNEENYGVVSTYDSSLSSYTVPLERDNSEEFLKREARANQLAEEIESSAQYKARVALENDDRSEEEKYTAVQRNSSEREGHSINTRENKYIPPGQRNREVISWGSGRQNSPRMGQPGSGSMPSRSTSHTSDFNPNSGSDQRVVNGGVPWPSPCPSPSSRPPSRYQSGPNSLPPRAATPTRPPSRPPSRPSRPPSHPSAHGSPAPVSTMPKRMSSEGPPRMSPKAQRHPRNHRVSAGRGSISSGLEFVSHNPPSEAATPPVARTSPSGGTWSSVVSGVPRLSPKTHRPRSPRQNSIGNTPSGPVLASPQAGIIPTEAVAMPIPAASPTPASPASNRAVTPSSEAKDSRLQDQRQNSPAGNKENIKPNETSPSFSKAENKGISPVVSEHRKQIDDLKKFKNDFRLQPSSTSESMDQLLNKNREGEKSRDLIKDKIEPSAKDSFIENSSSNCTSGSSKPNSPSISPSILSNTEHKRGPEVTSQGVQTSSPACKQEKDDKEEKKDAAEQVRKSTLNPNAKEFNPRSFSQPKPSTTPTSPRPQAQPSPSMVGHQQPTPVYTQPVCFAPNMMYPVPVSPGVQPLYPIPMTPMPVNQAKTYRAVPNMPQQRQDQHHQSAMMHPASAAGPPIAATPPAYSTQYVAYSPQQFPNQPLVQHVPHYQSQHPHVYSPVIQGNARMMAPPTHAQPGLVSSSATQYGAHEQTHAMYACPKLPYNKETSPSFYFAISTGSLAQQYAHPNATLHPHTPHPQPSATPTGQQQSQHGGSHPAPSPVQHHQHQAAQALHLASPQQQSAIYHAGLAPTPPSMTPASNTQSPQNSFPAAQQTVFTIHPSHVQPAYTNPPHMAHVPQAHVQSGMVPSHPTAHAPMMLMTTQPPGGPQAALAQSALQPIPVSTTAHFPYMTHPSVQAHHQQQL
Turning to `CCN1C(=O)[C@@H]2Cc3c([nH]c4ccccc34)C(c3ccc(OC)cc3)N2C1=S` (stereo not given in full), the Potency result is “inactive”. Take `CN1CCN(/N=C/c2ccc(N(c3ccccc3)c3ccccc3)cc2)CC1`: the Potency is 31.6 µM (active). As to `CCOc1ccc(C(=O)/C=C/c2cn(CC(O)CN3CCc4ccccc43)c3ccccc23)cc1` (stereo not given), the Potency result was “inactive”. `CC(C)c1ccc(NC(=O)Nc2nc(C(C)N)cs2)cc1` (stereo not given): the Potency was 35.5 µM (active). The result for `O=C(CNC(=O)c1ccc(Br)o1)NCC1CCCCC1` reads “inactive”. In the case of `CCc1nnc(NS(=O)(=O)c2ccc(NC(=O)c3cccc(Cl)c3)cc2)s1`, the Potency result is “inactive”. As for `COc1ccc(N2C(=O)c3cccc4c(N(C)CCO)ccc(c34)C2=O)cc1`, the entry is “inactive”; as for `O=C(Nc1ccccc1)Nc1ccc2ncoc2c1`, “inactive”. Regarding `Cn1c(N)c(C(=O)COC(=O)CC(NC(=O)c2ccccc2Cl)c2ccccc2)c(=O)n(C)c1=O` (stereo not given), the Potency entry was “inactive”. In the case of `CCOC(=O)c1sc2nc(C)cc(-c3ccccc3)c2c1N`, the Potency result is “inactive”.

Take `CC(C)c1noc(-c2ccccc2OCC(=O)Nc2ccccc2[N+](=O)[O-])n1`: the Potency is 39.8 µM (active). Turning to `Clc1ccc2c(SCC3CO3)c3ccccc3nc2c1` (stereo not given), the Potency is 23.8 µM (active). `Cc1ccccc1C1N=C2Oc3ccccc3C=C2C(=O)N1` (stereo not given): the Potency entry was “inactive”.

On to `CCOC(=O)c1cc2c(=O)n3cccc(C)c3nc2n(CCOC)/c1=N\C(C)=O`, for which the Potency entry is “inactive”.

On to `CCOC(=O)c1cc2c(=O)n3ccccc3nc2n(Cc2ccco2)/c1=N/C(=O)c1ccccc1OC`, for which the Potency entry was “inactive”. For `CC(C)Cc1nc2sc3c(SCC(N)=O)ncnc3c2c2c1CCC2`, the Potency entry is “inactive”. Consider `Cc1nn(-c2ccccc2)c(C)c1/C=N/NC(=O)CSc1nc2ccccc2c(=O)n1-c1ccc(Br)cc1`, for which the Potency was 12.6 µM (active).

Regarding `CC1(C)C2CC=C(/C=N/NC(=S)NCCc3ccccc3)C1C2` (stereo not given), the Potency result was “inactive”.

Take `CCOC(=O)C1=C(Nc2ccccc2)S/C(=C\c2ccc(OCC(=O)O)c(OCC)c2)C1=O`: the Potency result was “inactive”.

For the compound `CCN(CC)CCNC(=O)c1ccc(NC(=O)c2cn(-c3ccccc3)nc2-c2cccs2)cc1`, the Potency was 39.8 µM (active).

For the compound `CC(=O)OCCCNc1cc(Sc2nc3ccccc3s2)c2nonc2c1[N+](=O)[O-]`, the Potency is 12.6 µM (active). In the case of `O=C(OCC(=O)N1CCN(c2ccc(F)cc2)CC1)c1cnc2ccccc2n1`, the Potency result was “inactive”. As for `CCN(CC)c1cc(C)c2cc(NC(=O)c3ccc(Br)o3)ccc2n1`, the figure is 35.5 µM (active). `Cc1ccc(C(=O)NCc2ccc3c(c2)OCO3)cc1N1CCCC1=O`: the Potency result was “inactive”. As for `COc1ccc(/C=C2/SC(=S)N(CCCC(=O)N3CCN(C)CC3)C2=O)cc1`, the Potency is 17.8 µM (active). `CCOC(=O)Cc1c(C)nc2c(-c3ccc(Cl)cc3)c(C)nn2c1C`: the Potency result was “inactive”. As to `CCOC(=O)c1c(C)[nH]c2c1-c1ccccc1C(=O)C2=O`, the Potency was 2.82 µM (active). Take `CCC(=O)Oc1ccc2c(C)c(Cl)c(=O)oc2c1`: the Potency entry was “inactive”. Turning to `Cc1nc2ccccc2c2c(N)c3ccccc3n12`, the Potency result is “inactive”. Turning to `NS(=O)(=O)c1ccc(NC(=O)COC(=O)COc2cccc(C(F)(F)F)c2)cc1`, the Potency entry is “inactive”.

As for `C1=C(c2ccc(-c3ccccc3)cc2)Nc2ncnn2C1c1ccco1` (stereo not given), the Potency result was “inactive”. As for `Cc1cc(O)nc(SCC(=O)Nc2ccnc3ccccc23)n1`, the entry is “inactive”; as for `Cc1ccc2cccnc2c1N`, “inactive”; as for `Cc1ccccc1C(=O)NCCCNC(=O)c1ccco1`, “inactive”. The result for `COc1ccc(S(=O)(=O)N(C)C)cc1NC(=O)CCNC(=O)c1ccco1` reads “inactive”.

For `COc1cccc(Nc2nc(C(N)Cc3ccc(C(F)(F)F)cc3)cs2)n1` (stereo not given), the Potency was 31.6 µM (active).

With `N#Cc1ccc(C(=O)CSc2nnc(O)n2-c2cccnc2)cc1`, the Potency result was “inactive”.

Consider `O=C(Oc1cc2oc(=O)c3c(c2cc1Cl)CCCC3)c1cccs1`, for which the Potency result is “inactive”. On to `O=S(=O)(O)c1cccc(N=Nc2c(O)ccc3ccccc23)c1`, for which the Potency is 39.8 µM (active).

Take `Cc1c(Cl)cccc1NC(=O)C1CCCN(C(=O)c2cnn(-c3ccccc3)c2-n2cccc2)C1` (stereo not given): the Potency is 39.8 µM (active). Regarding `CCSc1ccc(-c2nn(-c3ccccc3)cc2/C=C(/C#N)C(=O)NCCCOC)cc1`, the Potency entry is “inactive”. As for `O=C(NCCO)c1ccc2nc(Cc3cccc(Cl)c3)oc2c1`, the entry is “inactive”. With `Oc1nc(C(Cl)Cl)nc2sc3c(c12)CCN(Cc1ccccc1)C3`, the Potency result is “inactive”. For `CCN(CCNC(=O)C1CCC(=O)N1Cc1ccc(C)cc1)c1ccccc1` (stereo not given), the Potency result was “inactive”. For the compound `C=CCN1C(=O)c2cccc3c(N4CCCCC4)ccc(c23)C1=O`, the Potency entry was “inactive”.

With `Cc1ccc(CSc2nnc(SCC(=O)N/N=C/c3c[nH]c4ccccc34)s2)cc1`, the Potency was 5.97 µM (active).

Consider `COc1ccc(Cl)cc1NC(=O)N1CCN(c2ccccc2OC)CC1`, for which the Potency entry is “inactive”. On to `COc1ccc(NC(=O)CSc2nnc(C)n2C2CC2)cc1S(=O)(=O)N1CCOCC1`, for which the Potency entry was “inactive”. As for `O=[N+]([O-])c1ccc(CSc2ncnc3ccccc23)cc1`, the Potency result is “inactive”. For `Cc1ccc(OCCNC(=O)c2ccccc2F)cc1`, the Potency entry is “inactive”. As for `CCOc1ccc(CCNC(=O)C2CCCN(c3nnc(C)c4c(C)n(-c5ccccc5)nc34)C2)cc1` (stereo not given), the figure is 31.6 µM (active).

As to `CCCOc1ccccc1C1C(C(=O)OC)=CN(C(C)C)C=C1C(=O)OC`, the Potency result is “inactive”.

In the case of `CCOC(=O)C1CCN(C(=O)C(C)Oc2ccc(Br)cc2)CC1` (stereo not given), the Potency result was “inactive”. As to `NC(Cc1ccc(F)cc1)c1csc(Nc2ccc(C(F)(F)F)cn2)n1` (stereo not given), the Potency is 35.5 µM (active).

For `CC(=O)Nc1ccc(S(=O)(=O)N2CCN(c3nc(NC4CCCC4)c4ccccc4n3)CC2)cc1`, the Potency was 31.6 µM (active). In the case of `COCCCNC(=O)/C(C#N)=C/c1c(N2CCN(c3ccccc3)CC2)nc2ccccn2c1=O`, the Potency result was “inactive”.

In the case of `NC1=Nc2cccc3cccc1c23`, the Potency result was “inactive”. In the case of `C[C@H](O)[C@@H]1C(=O)N2CCc3c([nH]c4ccccc34)[C@@H]2C[C@@H]1N(C)C(=O)c1ccco1`, the Potency result was “inactive”. Consider `Cc1c(NC(=O)COC(=O)/C=C/c2cccc(F)c2)c(=O)n(-c2ccccc2)n1C`, for which the Potency result is “inactive”.

`COc1ccc(-c2cc3ccc(O)c(CN4CCOCC4)c3oc2=O)cc1OC`: the Potency entry was “inactive”. Turning to `COCCCN=C(S)Nc1ccc2nc(N3CCOCC3)cc(C)c2c1`, the Potency result is “inactive”. Regarding `CCN(CC)CCN1C(=O)/C(=C\c2ccc(Cl)c([N+](=O)[O-])c2)S/C1=N\c1ccc(OC)cc1`, the Potency was 28.2 µM (active).

Turning to `O=C1c2ccc([N+](=O)[O-])cc2C(=O)N1c1ccc(Cl)cn1`, the Potency result was “inactive”. As to `O=c1cc(C(Cl)(Cl)Cl)oc2c1ccc1ccccc12`, the Potency was 35.5 µM (active). Turning to `Cc1ccc(O)c(C(=O)c2cc(C#N)c(=O)n(-c3nccs3)c2)c1`, the Potency entry is “inactive”. Take `Cc1cc(C)cc(N2C(=O)C=CC2=O)c1`: the Potency is 28.2 µM (active). With `Cc1nc2sc(C(=O)OC(C)C)c(N)c2c(C)c1C`, the Potency result is “inactive”.

With `COc1ccc(S(=O)(=O)N2CCCC(C(=O)NCCCn3ccnc3)C2)cc1OC` (stereo not given), the Potency result was “inactive”. For `Oc1ccc(NCc2ccccc2OCc2ccccc2)cc1`, the Potency was 39.8 µM (active).

Consider `CN(C)c1ccc2c(O)ccnc2c1`, for which the Potency result was “inactive”.
